# From PubChem BioAssay (EPA / NIEHS)
# “And” between values parts separate entries of the source, which are not always exact repeats. Equal values may be shown once. Results filed as inconclusive are left out. Where a structure was tested more than once in an assay, its records may differ in their call. The source made the active and inactive calls. The calls were made as follows, unless noted: active = hit-call score of the fitted dose curve at least 0.9, where 1 is the maximum; inconclusive = response in the unintended direction; inactive = score below 0.9.
# Experiments:
# [1] = target: Estrogen receptor beta (Homo sapiens) (UniProt Q92731); assay: OT_ER_ERbERb_1440: Odyssey Thera (OT) 24-hour HEK293T Protein-Complementation Assay for Estrogen Receptor-beta/-beta Homodimer (AID 2283380);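 also: fluorescence gain from ER beta LBD homodimer complementation read by laser scanning cytometry; scored as signal increase over DMSO baseline for both agonists and antagonists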
# Procedure, shortened: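 Fluorescence increase, nuclear for agonists or whole-cell for antagonists, relative to DMSO vehicle, quantified by laser scanning cytometer after fixation and Draq5 staining. Readout from 24 h treatment of HEK293T cells carrying complementation-paired ER beta LBD (aa 310-547).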
# [2] = target: Estrogen receptor (Homo sapiens) (UniProt P03372); assay: OT_ERa_GFPERaERE_0480: Odyssey Thera (OT) 8-hour HeLa Transcription Induction Assay for Estrogen Receptor (AID 2283381; active = hit-call score of the fitted dose curve at least 0.9, where 1 is the maximum; inactive = score below 0.9)
# Procedure, shortened: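 Fluorescent reporter signal, imaged by microscopy and scored with image-analysis algorithms, was taken 8 h after chemical dosing of HeLa cells; activity was fitted upward relative to DMSO.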
# [3] = target: Estrogen receptor (Homo sapiens) (UniProt P03372); assay: OT_ERa_GFPERaERE_0120: Odyssey Thera (OT) 2-hour HeLa Transcription Induction Assay for Estrogen Receptor (AID 2283382)
# Procedure, shortened: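 HeLa, 384-well, 2 h chemical exposure; GFP reporter induction (ERE), fluorescence microscopy; high content image analysis; positive fitting direction vs DMSO.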
# [4] = target: Retinoic acid receptor RXR-alpha (Homo sapiens) (UniProt P19793); assay: OT_NURR1_NURR1RXRa_0480: Odyssey Thera (OT) 8-hour HEK293T Protein Complementation Assay for Nurr1/retinoid X receptor (RXR) (AID 2283385)
# Procedure, shortened: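 8 h compound exposure, HEK293T; Nurr1/RXRα fragment complementation; fluorescence intensity; positive fitting direction vs DMSO baseline.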
# [5] = target: Retinoic acid receptor RXR-alpha (Homo sapiens) (UniProt P19793); assay: OT_NURR1_NURR1RXRa_1440: Odyssey Thera (OT) 24-hour HEK293T Protein Complementation Assay for Nurr1/retinoid X receptor (RXR) (AID 2283386)
# Procedure, shortened: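 Interaction of Nurr1 with RXRα brings fused reporter fragments together in human HEK293T cells, restoring a functional reporter. Fluorescence intensity is measured 24 h after chemical treatment, and values are analysed in the positive direction against DMSO.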
# [6] = target: Peroxisome proliferator-activated receptor gamma (Homo sapiens) (UniProt P37231); assay: OT_PPARg_PPARgSRC1_0480: Odyssey Thera (OT) 8-hour Protein-Complementation Assay for Peroxisome Proliferator-activated Receptor Gamma / SRC-1 Co-activator (AID 2283387)
# Procedure, shortened: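 Protein-fragment complementation of split Venus YFP reports PPARg/SRC-1 interaction in HEK293T (transfected 48 h before treatment), exposed 8 h. Readout: N/C fluorescence ratio at 488 nm from imaging, Draq5 for segmentation, positive fit relative to DMSO.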
# [7] = target: Peroxisome proliferator-activated receptor gamma (Homo sapiens) (UniProt P37231); assay: OT_PPARg_PPARgSRC1_1440: Odyssey Thera (OT) 24-hour Protein-Complementation Assay for Peroxisome Proliferator-activated Receptor Gamma/ SRC-1 Co-activator (AID 2283388)
# Procedure, shortened: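 HEK293T transiently transfected with PPARg/SRC-1 split-Venus YFP fusions 48 h before dosing, then treated 24 h at 37C. Fixed cells imaged; nuclear/cytoplasmic 488 nm fluorescence ratio, gain of signal versus DMSO.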
# [8] = target: Bile acid receptor (Homo sapiens) (UniProt Q96RI1); assay: OT_FXR_FXRSRC1_0480: Odyssey Thera (OT) 8-hour HEK293T Protein-Complementation Assay for Farnesoid X receptor/SRC-1 Co-activator (AID 2283383)
# Procedure, shortened: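 Human kidney HEK293T cells carried FXR/SRC-1 fragment-complementation constructs. Compounds were added and incubated 8 h. Reporter reassembly upon receptor–co-activator interaction was then quantified by fluorescence, with curves fitted in the positive direction relative to DMSO.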
# [9] = target: Bile acid receptor (Homo sapiens) (UniProt Q96RI1); assay: OT_FXR_FXRSRC1_1440: Odyssey Thera (OT) 24-hour HEK293T Protein-Complementation Assay for Farnesoid X receptor/SRC-1 Co-activator (AID 2283384)
# Procedure, shortened: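 Compounds are applied to human kidney HEK293T cells expressing bait and prey fused to reporter protein fragments; after 24 h, reconstituted reporter fluorescence is measured. Activity is fitted as signal gain over DMSO.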
# Chain of Peroxisome proliferator-activated receptor gamma (Homo sapiens) (P37231 whole entry, looked up, the tested form may be a part): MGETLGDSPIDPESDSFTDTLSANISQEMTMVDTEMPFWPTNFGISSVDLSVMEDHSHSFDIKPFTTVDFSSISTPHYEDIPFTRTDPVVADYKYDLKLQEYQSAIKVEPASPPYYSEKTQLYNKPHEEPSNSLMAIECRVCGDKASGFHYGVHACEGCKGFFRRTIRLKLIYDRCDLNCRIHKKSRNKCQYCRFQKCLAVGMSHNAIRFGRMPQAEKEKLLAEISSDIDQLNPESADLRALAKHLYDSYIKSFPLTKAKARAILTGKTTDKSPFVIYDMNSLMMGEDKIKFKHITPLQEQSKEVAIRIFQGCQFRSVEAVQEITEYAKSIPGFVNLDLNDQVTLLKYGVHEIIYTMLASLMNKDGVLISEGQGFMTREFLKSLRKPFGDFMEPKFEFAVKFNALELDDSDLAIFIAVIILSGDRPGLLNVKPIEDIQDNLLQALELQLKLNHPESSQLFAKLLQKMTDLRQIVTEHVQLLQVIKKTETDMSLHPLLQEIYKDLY
# Chain of Estrogen receptor beta (Homo sapiens) (Q92731 whole entry, looked up, the tested form may be a part): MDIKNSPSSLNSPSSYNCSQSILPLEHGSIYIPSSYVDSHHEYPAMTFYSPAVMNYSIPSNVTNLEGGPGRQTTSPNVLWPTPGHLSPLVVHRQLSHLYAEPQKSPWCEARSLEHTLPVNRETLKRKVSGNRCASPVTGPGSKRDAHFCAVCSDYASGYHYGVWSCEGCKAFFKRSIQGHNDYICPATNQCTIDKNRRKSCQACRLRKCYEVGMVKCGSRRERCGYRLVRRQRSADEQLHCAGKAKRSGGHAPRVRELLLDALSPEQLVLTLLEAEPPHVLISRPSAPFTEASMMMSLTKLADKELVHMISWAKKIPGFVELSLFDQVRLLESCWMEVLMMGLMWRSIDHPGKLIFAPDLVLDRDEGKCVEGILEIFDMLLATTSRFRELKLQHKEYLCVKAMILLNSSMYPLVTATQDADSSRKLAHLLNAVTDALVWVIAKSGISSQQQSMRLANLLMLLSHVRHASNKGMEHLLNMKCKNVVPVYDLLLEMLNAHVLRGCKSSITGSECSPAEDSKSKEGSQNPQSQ
# Chain of Estrogen receptor (Homo sapiens) (P03372 whole entry, looked up): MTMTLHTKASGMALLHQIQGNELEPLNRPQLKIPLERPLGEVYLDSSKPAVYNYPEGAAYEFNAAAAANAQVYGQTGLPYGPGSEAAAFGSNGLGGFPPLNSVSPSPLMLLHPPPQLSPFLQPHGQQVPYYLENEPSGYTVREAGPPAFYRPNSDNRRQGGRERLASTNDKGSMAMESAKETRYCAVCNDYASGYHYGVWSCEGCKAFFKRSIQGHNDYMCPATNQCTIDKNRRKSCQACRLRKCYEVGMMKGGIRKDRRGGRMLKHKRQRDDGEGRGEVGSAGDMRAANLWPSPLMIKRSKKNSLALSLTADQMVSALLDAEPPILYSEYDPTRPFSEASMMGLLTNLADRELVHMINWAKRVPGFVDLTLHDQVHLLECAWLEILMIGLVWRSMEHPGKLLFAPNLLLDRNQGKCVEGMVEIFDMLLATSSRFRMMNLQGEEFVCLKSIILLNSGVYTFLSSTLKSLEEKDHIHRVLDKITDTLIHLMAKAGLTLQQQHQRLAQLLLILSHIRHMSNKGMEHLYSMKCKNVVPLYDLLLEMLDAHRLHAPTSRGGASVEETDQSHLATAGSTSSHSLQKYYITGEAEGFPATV
# Chain of Retinoic acid receptor RXR-alpha (Homo sapiens) (P19793 whole entry, looked up, the tested form may be a part): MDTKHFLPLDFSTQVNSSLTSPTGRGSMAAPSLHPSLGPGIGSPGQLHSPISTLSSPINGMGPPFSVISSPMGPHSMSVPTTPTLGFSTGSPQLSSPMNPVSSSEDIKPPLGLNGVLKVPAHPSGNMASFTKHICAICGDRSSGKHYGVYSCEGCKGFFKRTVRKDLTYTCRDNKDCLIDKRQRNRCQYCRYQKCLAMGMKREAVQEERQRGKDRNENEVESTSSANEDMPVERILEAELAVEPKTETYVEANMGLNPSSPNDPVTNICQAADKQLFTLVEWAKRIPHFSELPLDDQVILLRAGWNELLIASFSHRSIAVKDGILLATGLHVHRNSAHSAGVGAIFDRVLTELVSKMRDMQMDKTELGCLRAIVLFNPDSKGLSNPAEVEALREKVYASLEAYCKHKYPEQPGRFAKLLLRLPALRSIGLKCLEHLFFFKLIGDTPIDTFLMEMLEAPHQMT
# Chain of Bile acid receptor (Homo sapiens) (Q96RI1 whole entry, looked up, the tested form may be a part): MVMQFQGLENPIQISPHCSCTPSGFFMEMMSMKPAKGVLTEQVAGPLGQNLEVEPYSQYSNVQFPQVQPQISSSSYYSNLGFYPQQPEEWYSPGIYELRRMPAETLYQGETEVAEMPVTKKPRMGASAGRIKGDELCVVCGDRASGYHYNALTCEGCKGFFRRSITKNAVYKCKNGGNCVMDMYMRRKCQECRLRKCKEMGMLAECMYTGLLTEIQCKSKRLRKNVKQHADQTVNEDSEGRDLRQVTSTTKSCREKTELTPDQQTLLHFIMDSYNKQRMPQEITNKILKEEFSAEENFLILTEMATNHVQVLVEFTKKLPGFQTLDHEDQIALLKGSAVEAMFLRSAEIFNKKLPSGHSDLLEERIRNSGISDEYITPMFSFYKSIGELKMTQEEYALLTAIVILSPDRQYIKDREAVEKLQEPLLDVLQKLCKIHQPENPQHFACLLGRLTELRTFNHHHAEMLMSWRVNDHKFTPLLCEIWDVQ
smiles,measurement,setting,value
Cc1ccc(N(C)C)cc1,outcome,[1],inactive
same,outcome,[2],inactive
same,outcome,[3],inactive
same,outcome,[4],inactive
same,outcome,[5],inactive
same,outcome,[6],inactive
same,outcome,[7],inactive
Nc1ccccc1N,outcome,[1],inactive
same,outcome,[2],inactive
same,outcome,[3],inactive
same,outcome,[4],inactive
same,outcome,[5],inactive
same,outcome,[6],inactive
same,outcome,[7],inactive
CCCCCCOCCO,outcome,[1],inactive
same,outcome,[2],inactive
same,outcome,[3],inactive
same,outcome,[4],inactive
same,outcome,[5],inactive
same,outcome,[6],inactive
same,outcome,[7],inactive
CC(C)(C)c1cc(O)c(C(C)(C)C)cc1O,outcome,[1],inactive
same,outcome,[2],inactive
same,outcome,[3],inactive
same,outcome,[4],inactive
same,AC50,[5],33.3 µM (active)
same,outcome,[5],inactive
same,outcome,[6],inactive
same,outcome,[7],inactive
CN1CCCC1=O,outcome,[1],inactive
same,outcome,[2],inactive
same,outcome,[3],inactive
same,outcome,[5],inactive
same,outcome,[6],inactive
same,outcome,[7],inactive
CC1=C(/C=C/C(C)=C/C=C/C(C)=C/CO)C(C)(C)CCC1,outcome,[1],inactive
same,outcome,[2],inactive
same,outcome,[3],inactive
same,AC50,[4],18.5 µM (active)
same,outcome,[4],inactive
same,AC50,[5],79.3 µM (active)
same,outcome,[5],inactive
same,outcome,[6],inactive
same,outcome,[7],inactive
Cc1oc(-c2ccccc2)nc1CCOc1cccc2c1ccn2CCC(=O)O,outcome,[1],inactive
same,outcome,[2],inactive
same,outcome,[3],inactive
same,outcome,[4],inactive
same,AC50,[6],2.57 µM (active) and 4.49 µM (active)
same,AC50,[7],3.58 µM (active) and 2.88 µM (active)
CNCc1cc(F)ccc1Oc1ccc(Cl)c(Cl)c1,outcome,[1],inactive
same,AC50,[2],75.6 µM (active)
same,AC50,[3],70.5 µM (active)
same,outcome,[6],inactive
same,outcome,[7],inactive
CCCc1cc(=O)[nH]c(=S)[nH]1,outcome,[2],inactive
same,outcome,[3],inactive
same,outcome,[4],inactive
same,outcome,[5],inactive
same,outcome,[6],inactive
same,outcome,[7],inactive
CN1CCN(Cc2cc(-c3ccc4[nH]c(=O)oc4c3)co2)[C@@H](c2ccc(F)cc2)C1,AC50,[4],10.1 µM (active)
same,outcome,[6],inactive
same,outcome,[7],inactive
CC(=O)C(C)=CC1C(C)=CCCC1(C)C (centres undefined),outcome,[2],inactive
same,AC50,[3],12.3 µM (active)
same,outcome,[4],inactive
same,outcome,[5],inactive
same,outcome,[6],inactive
same,outcome,[7],inactive
CC1(C)NC(=O)NC1=O,outcome,[2],inactive
same,outcome,[3],inactive
same,outcome,[4],inactive
same,outcome,[5],inactive
same,outcome,[6],inactive
same,outcome,[7],inactive
CCCCCCCCCCCCCCCC,outcome,[2],inactive
same,outcome,[3],inactive
same,outcome,[5],inactive
same,outcome,[6],inactive
same,outcome,[7],inactive
CCCCCCCCCCCCCCCCCC(=O)O,outcome,[2],inactive
same,outcome,[3],inactive
same,outcome,[4],inactive
same,outcome,[5],inactive
same,outcome,[6],inactive
same,outcome,[7],inactive
OC[C@@H](O)[C@@H](O)[C@H](O)[C@H](O)CO,outcome,[2],inactive
same,outcome,[3],inactive
same,outcome,[4],inactive
same,outcome,[5],inactive
same,outcome,[6],inactive
same,outcome,[7],inactive
C=CCOC(=O)c1ccccc1C(=O)OCC=C,outcome,[2],inactive
same,AC50,[3],69.7 µM (active)
same,outcome,[8],inactive
same,outcome,[9],inactive
same,outcome,[5],inactive
same,outcome,[6],inactive
same,outcome,[7],inactive
C=CCc1ccc(O)c(OC)c1,outcome,[2],inactive
same,outcome,[3],inactive
same,outcome,[4],inactive
same,outcome,[6],inactive
same,outcome,[7],inactive
Cc1ccc2ncccc2c1,outcome,[2],inactive
same,outcome,[3],inactive
same,outcome,[6],inactive
same,outcome,[7],inactive
